# From the supplement of paper PMC12282887
# ± gives the standard deviation of the averaged measurements.
# Assays:
# Assay in all cases: promoter activity interaction Z-score (Lux/OD deviation from empty-vector control); higher = stronger promoter induction by the compound
# [1] = system: E. coli BW25113 acrABp lux reporter
# In short: (§1)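 Every compound was given at four 1:2 dilutions, in biological duplicates, to E. coli BW25113 carrying low-copy luxCDABE promoter reporters in wild-type or single-gene deletion backgrounds. Growth in 40 µl LB Lennox in 384-well plates at 37°C was followed by OD600 and luminescence readings every 30 min for 12 h, integrated over 0–8 h for wild type and 1–9 h for deletion strains, with wells below 10% of the median growth value excluded. Scores are Z-transformed residuals of growth-normalised luminescence fitted against a control.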
# [2] = system: E. coli BW25113 ompFp lux reporter
# In short: as §1
# [3] = system: E. coli BW25113 robp lux reporter
# In short: as §1
# [4] = system: E. coli BW25113 soxSp lux reporter
# In short: as §1
# [5] = system: E. coli BW25113 tolCp lux reporter
# In short: as §1
# [6] = 13.3 µg/ml, genetic background: wild type
# [7] = 13.3 µg/ml, genetic background: ΔmarA
# [8] = 13.3 µg/ml, genetic background: Δrob
# [9] = 13.3 µg/ml, genetic background: ΔsoxS
# [10] = 26.6 µg/ml, genetic background: wild type
# [11] = 26.6 µg/ml, genetic background: ΔmarA
# [12] = 26.6 µg/ml, genetic background: Δrob
# [13] = 26.6 µg/ml, genetic background: ΔsoxS
# [14] = 53.2 µg/ml, genetic background: wild type
# [15] = 53.2 µg/ml, genetic background: ΔmarA
# [16] = 53.2 µg/ml, genetic background: Δrob
# [17] = 53.2 µg/ml, genetic background: ΔsoxS
# [18] = 106.3 µg/ml, genetic background: wild type
# [19] = 106.3 µg/ml, genetic background: ΔmarA
# [20] = 106.3 µg/ml, genetic background: Δrob
# [21] = 106.3 µg/ml, genetic background: ΔsoxS
compound,measurement,setting,value
NCCc1c[nH]c2ccc(O)cc12 [Serotonine],promoter activity interaction Z-score,[1]; [6],-0.00265 ± 0.11
same,promoter activity interaction Z-score,[1]; [7],-0.788 ± 0.29
same,promoter activity interaction Z-score,[1]; [8],-0.254 ± 0.091
same,promoter activity interaction Z-score,[1]; [9],-0.249 ± 0.17
same,promoter activity interaction Z-score,[1]; [10],0.0217 ± 0.063
same,promoter activity interaction Z-score,[1]; [11],-0.85 ± 0.58
same,promoter activity interaction Z-score,[1]; [12],-0.276 ± 0.24
same,promoter activity interaction Z-score,[1]; [13],-0.0282 ± 0.36
same,promoter activity interaction Z-score,[1]; [14],-0.325 ± 0.06
same,promoter activity interaction Z-score,[1]; [15],-0.49 ± 0.22
same,promoter activity interaction Z-score,[1]; [16],-0.415 ± 0.17
same,promoter activity interaction Z-score,[1]; [17],-0.545 ± 0.3
same,promoter activity interaction Z-score,[1]; [18],0.00625 ± 0.31
same,promoter activity interaction Z-score,[1]; [19],-0.338 ± 0.23
same,promoter activity interaction Z-score,[1]; [20],-0.109 ± 0.092
same,promoter activity interaction Z-score,[1]; [21],-0.397 ± 0.11
same,promoter activity interaction Z-score,[2]; [6],-0.556 ± 0.15
same,promoter activity interaction Z-score,[2]; [7],-0.881 ± 0.092
same,promoter activity interaction Z-score,[2]; [8],-0.716 ± 0.021
same,promoter activity interaction Z-score,[2]; [9],-0.309 ± 0.16
same,promoter activity interaction Z-score,[2]; [10],-0.212 ± 0.059
same,promoter activity interaction Z-score,[2]; [11],-0.69 ± 0.35
same,promoter activity interaction Z-score,[2]; [12],-1.16 ± 0.13
same,promoter activity interaction Z-score,[2]; [13],-0.158 ± 0.048
same,promoter activity interaction Z-score,[2]; [14],-0.996 ± 0.15
same,promoter activity interaction Z-score,[2]; [15],-0.794 ± 0.068
same,promoter activity interaction Z-score,[2]; [16],-0.999 ± 0.19
same,promoter activity interaction Z-score,[2]; [17],-0.802 ± 0.085
same,promoter activity interaction Z-score,[2]; [18],-0.733 ± 0.22
same,promoter activity interaction Z-score,[2]; [19],-0.818 ± 0.24
same,promoter activity interaction Z-score,[2]; [20],-0.632 ± 0.014
same,promoter activity interaction Z-score,[2]; [21],-0.689 ± 0.16
same,promoter activity interaction Z-score,[3]; [6],-0.357 ± 0.24
same,promoter activity interaction Z-score,[3]; [7],-0.786 ± 0.2
same,promoter activity interaction Z-score,[3]; [8],-0.355 ± 0.17
same,promoter activity interaction Z-score,[3]; [9],0.188 ± 0.045
same,promoter activity interaction Z-score,[3]; [10],0.207 ± 0.12
same,promoter activity interaction Z-score,[3]; [11],-0.465 ± 0.14
same,promoter activity interaction Z-score,[3]; [12],-0.388 ± 0.26
same,promoter activity interaction Z-score,[3]; [13],0.275 ± 0.77
same,promoter activity interaction Z-score,[3]; [14],-0.669 ± 0.27
same,promoter activity interaction Z-score,[3]; [15],-0.144 ± 0.64
same,promoter activity interaction Z-score,[3]; [16],-0.179 ± 0.34
same,promoter activity interaction Z-score,[3]; [17],-0.554 ± 0.4
same,promoter activity interaction Z-score,[3]; [18],0.176 ± 0.072
same,promoter activity interaction Z-score,[3]; [19],0.574 ± 0.46
same,promoter activity interaction Z-score,[3]; [20],0.0481 ± 0.46
same,promoter activity interaction Z-score,[3]; [21],-0.714 ± 0.32
same,promoter activity interaction Z-score,[4]; [6],-0.18 ± 0.0085
same,promoter activity interaction Z-score,[4]; [7],-0.19 ± 0.0051
same,promoter activity interaction Z-score,[4]; [8],-0.045 ± 0.2
same,promoter activity interaction Z-score,[4]; [9],-0.24 ± 0.11
same,promoter activity interaction Z-score,[4]; [10],-0.101 ± 0.061
same,promoter activity interaction Z-score,[4]; [11],-0.181 ± 0.093
same,promoter activity interaction Z-score,[4]; [12],-0.254 ± 0.35
same,promoter activity interaction Z-score,[4]; [13],-0.331 ± 0.17
same,promoter activity interaction Z-score,[4]; [14],-0.456 ± 0.097
same,promoter activity interaction Z-score,[4]; [15],-0.276 ± 0.14
same,promoter activity interaction Z-score,[4]; [16],-0.264 ± 0.11
same,promoter activity interaction Z-score,[4]; [17],-0.531 ± 0.027
same,promoter activity interaction Z-score,[4]; [18],-0.199 ± 0.16
same,promoter activity interaction Z-score,[4]; [19],-0.243 ± 0.18
same,promoter activity interaction Z-score,[4]; [20],-0.285 ± 0.11
same,promoter activity interaction Z-score,[4]; [21],-0.676 ± 0.071
same,promoter activity interaction Z-score,[5]; [6],-0.64 ± 0.46
same,promoter activity interaction Z-score,[5]; [7],-0.135 ± 0.24
same,promoter activity interaction Z-score,[5]; [8],0.259 ± 1.6
same,promoter activity interaction Z-score,[5]; [9],-0.321 ± 0.043
same,promoter activity interaction Z-score,[5]; [10],0.564 ± 0.026
same,promoter activity interaction Z-score,[5]; [11],-0.00904 ± 0.37
same,promoter activity interaction Z-score,[5]; [12],-0.3 ± 0.55
same,promoter activity interaction Z-score,[5]; [13],0.737 ± 0.3
same,promoter activity interaction Z-score,[5]; [14],-0.749 ± 0.61
same,promoter activity interaction Z-score,[5]; [15],-0.0593 ± 0.84
same,promoter activity interaction Z-score,[5]; [16],-0.236 ± 1.2
same,promoter activity interaction Z-score,[5]; [17],-0.229 ± 1.1
same,promoter activity interaction Z-score,[5]; [18],-0.235 ± 0.56
same,promoter activity interaction Z-score,[5]; [19],0.575 ± 0.063
same,promoter activity interaction Z-score,[5]; [20],-0.637 ± 0.9
same,promoter activity interaction Z-score,[5]; [21],-0.781 ± 0.14
